Assay outcomes as filed in PubChem.
Most compounds without a hit are left out; they make up all but 4.3% or so of the library.
NALP1 yeast inh = NALP1 inflammasome inhibitors in reconstituted yeast, colorimetric, S. cerevisiae, triplicate retest | S. cerevisiae NALP1/ASC/caspase-1 growth, X-gal OD620, 72 h | inhibition, % at 10 µM | hit rate 0.61% among 280,000 | AID 2071, 2009; in the data active = inhibition mostly above about 24%, no sharp cut-off; inactive = mostly below about 32%
dFosB act-1 = activators of delta FosB homodimer, primary screen, biochemical, fluorescence polarization, TAMRA-CDK5 oligo, single point; activation, % at 25 µM; AID 493131, 2011; Protein FosB (Mus musculus), P13346; hit rate 0.99% among 340,000; purified delta FosB; percent of positive-control signal above neutral wells;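 active = mean activation above about 17%, with every replicate also reaching it, limit read from the data, passing the limit was not always enough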
Target sequence (P13346 whole entry, looked up): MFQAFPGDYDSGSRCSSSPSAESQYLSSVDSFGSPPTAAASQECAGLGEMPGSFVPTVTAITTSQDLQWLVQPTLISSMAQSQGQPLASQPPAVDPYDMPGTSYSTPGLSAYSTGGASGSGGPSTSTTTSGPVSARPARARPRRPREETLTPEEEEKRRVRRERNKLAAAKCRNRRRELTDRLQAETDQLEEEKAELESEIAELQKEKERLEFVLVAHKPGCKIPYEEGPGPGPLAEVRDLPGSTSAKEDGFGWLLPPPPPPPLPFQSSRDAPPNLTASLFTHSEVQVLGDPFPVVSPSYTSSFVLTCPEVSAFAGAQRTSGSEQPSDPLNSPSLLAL
CR mimetic SO = reduction of superoxide in aged yeast, primary screen, HTS; superoxide response (% of plate mean), % at 10 µM; S. cerevisiae aged cells, superoxide DHE fluorescence; hits give low values; hit rate 0.18% among 330,000; AID 2690, 2010;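 active = superoxide response under a set limit, about three screen SD below normal, cut at about 65% in these data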;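 note: yeast aged for seven days with compound at 30 °C before DHE staining; 100% = average MFI of all compound-treated wells on the plate with controls excluded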
UBC13 inh = UBC13 polyubiquitin chain formation inhibitors, primary screen, biochemical, TR-FRET, uHTS | hit rate 0.47% among 330,000 | inhibition, % at 20 µM | AID 485273, 2010; in the data active = inhibition above about 45%, passing the limit was not always enough
NR3A LBD binder = binders of NR3A ligand-binding domain, primary screen, biophysical, differential scanning fluorimetry, uHTS | NR3A LBD differential scanning fluorimetry, Tm shift; 0% = protein alone, 100% = glycine-bound protein | Tm shift relative to glycine control, % at 25 µM | hit rate 2.5% among 340,000 | Glutamate receptor ionotropic, NMDA 3A (GRIN3A) ligand-binding domain;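 active = melting temperature shift of at least 10% of the positive control shift, at one fixed dose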
dFosB act-2 = activators of mouse delta FosB DNA binding, confirmation, biochemical, fluorescence polarization, TAMRA-CDK5 oligo, cherry-picked samples. 2,400 tested, under 10 active. activation, % at 24.9 µM. shares compounds with dFosB act-1. AID 588690, 2011. purified delta FosB; normalised: neutral wells 0, positive control 100;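 active = highest replicate activation at or above 34% and every replicate reaching that threshold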;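 note: higher polarization means more probe DNA bound by delta FosB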
The depositor's hits bear a star; nt = no result given.

SMILES	NALP1 yeast inh	dFosB act-1	CR mimetic SO	UBC13 inh	NR3A LBD binder	dFosB act-2
O=C(C[C@@H]1C/C=C\C[C@@H](Cc2ccc(F)cc2)C(=O)OC[C@H]2CCCN2C1=O)NCCO	nt	0.6	90.3	6.8	-2.5	nt
CC(C)CSc1nc(N2CCOCC2)c2c(c1C#N)CC(C)(C)SC2	-1.2	-8.3	98.2	-6.7	0.0	nt
COCC(=O)Nc1ccc2c(c1)OCC(=O)N2Cc1ccc(C)cc1	2.6	0.4	98.7	-4.5	2.1	nt
COc1ccccc1-c1sc2ccccc2c1-c1ccc2c(c1)OCCO2	nt	3.9	105.6	24.3	-0.2	nt
Nc1nc(SCC(=O)NCCc2ccccc2)[nH]c(=O)c1-c1ccccc1	9.0	nt	110.0	-4.7	nt	nt
Cc1ccc(-n2nc3c(=O)n(CC(=O)NCc4ccccc4)nc(C)c3c2C)cc1	6.5	20.8*	84.3	0.1	0.3	-0.4
Cc1ccccc1NC(=O)Cc1nc(COC(=O)c2cc([N+](=O)[O-])ccc2N)cs1	11.4	26.5*	100.6	-9.7	-4.4	-6.8
O=C(Nc1cccc(-c2nc3cccnc3s2)c1)c1ccc(Cl)nc1	nt	26.6*	94.2	-6.1	0.5	-1.2
O=C(CCN1C(=O)c2cccc3cccc(c23)C1=O)Nc1ccccc1	8.4	26.6*	114.0	-11.9	0.2	0.5
COc1ccc(C(=O)Sc2ccc(Cl)cc2)cc1OC	2.1	20.7*	100.5	8.6	5.4	-2.2
COc1ccccc1NC(=O)Nc1nc2ccc(S(N)(=O)=O)cc2s1	15.3	49.2*	104.8	13.4	20.1*	-6.1
N#C/C(=C/c1cn(-c2ccccc2)nc1-c1cccc(OCc2ccc(F)cc2)c1)C(=O)NCCCn1ccnc1	31.3	35.4*	109.7	-14.5	-7.0	-1.7
N#CCCN1CCN(C2=NC(=O)/C(=C\c3cccs3)S2)CC1	-69.0	-10.6	126.8	-13.8	0.2	nt
COc1cccc(/C=N/NC(=O)c2ccc([N+](=O)[O-])cc2Cl)c1O	9.3	-9.3	100.8	2.8	-1.0	nt
O=C(NC1=NCCS1)c1cc(-c2cccc(Br)c2)nc2ccccc12	19.7	31.0*	91.6	11.3	7.1	1.0
Cc1ccc(CNC(=O)c2ccc(NC(=O)CCS(=O)(=O)c3cccs3)cc2)cc1	3.3	20.5*	99.6	5.4	-1.7	3.2
N/C(CC(=O)Nc1ccc(F)c(Cl)c1)=N\OC(=O)c1cccs1	24.3	23.2*	103.6	-4.5	-2.1	0.9
CCc1nnc2n1N=C(c1ccc(-c3cc(Cl)ccc3Cl)o1)CS2	4.4	29.6*	111.6	-10.2	1.7	-1.0
COc1ccc(OC)c(CN2CCN(C(=O)c3cc4ccccc4cc3O)CC2)c1	11.1	-8.9	98.0	1.1	3.2	nt
Cc1nnc(NC(=O)c2cc(-c3ccncc3)nc3c(C)cccc23)s1	3.8	-25.8	100.3	-12.8	-1.8	nt
CCOCCCNC(=O)c1cc2cc3cc(OC)ccc3nc2o1	12.3	-23.0	104.4	21.4	2.4	nt
COc1ccc(OC)c(NC(=O)CN(Cc2ccc(F)cc2)C2CCCCC2)c1	3.7	-10.5	97.6	6.7	2.0	nt
O=C(O)c1cc(S(=O)(=O)NC(Cc2c[nH]c3ccccc23)C(=O)O)ccc1Cl (configuration not stated)	10.0	0.6	105.7	-4.3	0.2	nt
Cc1cnc(NC(=O)c2ccc(-c3nc4ccccc4s3)o2)s1	0.0	-22.7	106.5	12.2	-9.1	nt
O=C(NCc1ccc2c(c1)OCO2)C1CCN(C(=O)Nc2ccc(Cl)cc2)CC1	6.7	20.0*	102.1	8.7	0.3	4.1
CC(=O)c1ccc(N2CCN(C(=O)/C=C/c3ccc4ccccc4n3)CC2)cc1	3.1	40.3*	145.9	-2.6	-1.4	3.1
